Assay outcomes (PubChem BioAssay)
HT1080-NT tox – kills 2HG-producing HT-1080-NT fibrosarcoma cells; 360,000 tested, 1.6% active; Potency, µM (doses to about 46.1 µM), for inactives: at the highest dose activity, negative = less viability, hits mostly cytotoxic; AID 686970; HT-1080-NT fibrosarcoma viability, CellTiter-Glo ATP luminescence, 48 h;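 also: NT is the 2HG producing partner of a matched IDH1 knockdown line; potency is read from the fitted curve at half-maximal effect; 0% = DMSO-treated cells and -100% = media-only wells without cells; nearly all actives have a fitted effect of over 55% in size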
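Read-out is CellTiter-Glo luminescence after 10 minutes at room temperature, following 48 hours' compound treatment of HT-1080-NT cells (750 cells/well, RPMI, 5% FBS, 37 degrees C).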
IL1B secr inh – inhibitors of inflammasome signaling (IL-1 beta secretion); 360,000 tested, 4.7% active; THP-1 LPS/ATP IL-1B secretion, AlphaLISA, 16 h; stronger effect = lower value; activity change, % at 57.5 µM; in the data active = activity change below about -50%; inconclusive = mostly about -30% to -49%
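Secreted IL-1B measured by AlphaLISA bead assay after 16 h compound exposure of THP-1 cells; compounds (final up to 57.5 uM) added 1 h before LPS (250 ng/mL) and ATP (1.25 mM) stimulation; lower signal means less secretion.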
TDP1 cell CPT – DT40-hTDP1 cell growth loss with CPT | chicken DT40 Tdp1-/-;hTDP1 cells + 20 nM CPT, ATP luminescence, 48 h | AID 686979 | 420,000 tested, 12% active | Potency, µM (series often up to 46.2 µM), without a hit: at the top dose activity change, negative = growth inhibition, most hits filed as inhibitors; also: potency is read from the fitted curve at half-maximal effect; nearly all actives have a fitted effect of over 55% in size
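Chicken DT40 Tdp1-/- cells complemented with human TDP1, 400 cells/well, exposed to compounds plus 20 nM camptothecin for at least 48 h at 37 C; viability read as ATP content by CellTiter-Glo luminescence.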
HT1080 IDH1KD tx – toxicity to HT-1080 IDH1 knockdown cells (counter line); 360,000 tested, 2% active; Potency, µM (doses to about 46.1 µM), inactives show at the highest dose activity, negative = toxicity, hits mostly cytotoxic; HT-1080 IDH1 knockdown viability, ATP luminescence, 48 h;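 also: potency is read from the fitted curve at half-maximal effect; 0% = DMSO wells and -100% = cell-free medium wells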
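Knockdown cells (IDH1KD HT-1080) received compounds 2 h after plating at 750 cells/well and were kept 48 h at 37 °C in 5% FBS RPMI. A CellTiter-Glo luminescence read gave % activity for curve fitting.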
TDP1 cell noCPT – qHTS for Inhibitors of human tyrosyl-DNA phosphodiesterase 1 (TDP1): qHTS in cells in absence of CPT | 420,000 tested, 15% active | DT40 Tdp1-/- hTDP1 cells, no CPT, ATP luminescence, 48 h | Potency, µM (doses to about 46.2 µM), inactives show at the highest dose activity change, negative = growth inhibition, actives largely listed as inhibitors | AID 686978, 2013; also: potency is read from the fitted curve at half-maximal effect; nearly all actives have a fitted effect of over 55% in size
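Seeded 400 DT40-hTDP1 cells/well (vehicle DMSO, no 20 nM CPT); pinned compounds; ≥48 hr at 37 °C; CellTiter-Glo luminescence as viability measure.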
The depositor's hits bear a star; ? = inconclusive; nt = not tested or not shown; [ ] = remark or other dose. Compounds with a hit are over-represented: about 19% of the library has one in this group of screens. Unless noted, calls follow the shape of the dose curve; as a rule, active = well fitted curve in the direction sought with a large enough effect; inconclusive = small, poorly fitted or top-dose-only effect, or another doubt; inactive = no such curve, though single readings can be large; an effect the other way counts as inactive or inconclusive. Unless noted, % is scaled to controls: 0 for no effect and ±100 for the full control effect.

SMILES | HT1080-NT tox | IL1B secr inh | TDP1 cell CPT | HT1080 IDH1KD tx | TDP1 cell noCPT
CCc1ccccc1NC(=O)CN(C)C(=O)c1cccc(S(=O)(=O)N2CCCCCC2)c1 | 1% | -4 | -23% | -2% | -6%
Cc1ccccc1NC(=O)Nc1ccc(C(F)(F)F)cc1 | -28% | -10 | 9.2µM* | ? | 8.2µM*
O=C(N[C@@H]1C/C=C\C[C@@H](CC(=O)N(CCO)Cc2ccccc2)C(=O)NCCOC1=O)OCC1c2ccccc2-c2ccccc21 | -15% | 17 | 16µM* | 2% | 9.2µM*
CCCn1c(SCC(=O)c2cc(C)c(C)cc2C)n[nH]c1=O | -1% | -3 | -22% | -4% | ?
Cc1cc(NC(=O)/C(C#N)=C\c2ccc(-c3ccc(SC(F)F)cc3)o2)n(-c2ccccc2)n1 | -13% | 17 | ? | ? | ?
O=C(CNc1n[nH]c(=O)[nH]c1=O)N/N=C/C=C/c1ccccc1 | 5% | 3 | 0% | 6% | 1%
Cc1cc(C)cc(NC(=O)Cn2cc(C(=O)C3CCCCC3)c3ccccc32)c1 | nt | nt | 18µM* | nt | 23µM*
COc1ccc(-c2nc(SCC(=O)NCc3nc4ccccc4n3C)n3[nH]c(=O)cc3n2)cc1 | nt | nt | -23% | nt | -13%
CCOc1cccc(/C=N/NC(=O)c2cccnc2)c1O | ? | 124 | ? | 5.2µM* | ?
O=c1[nH]c2ccccc2cc1-c1nnn(-c2ccc(Cl)c(Cl)c2)n1 | 2% | 4 | 7.3µM* | 1% | ?
COC(=O)c1sc2ccccc2c1-n1cccc1C(=O)C(=O)Nc1ccc(OC)cc1 | -23% | 22 | ? | -10%[9.24 µM] | ?
COc1ccccc1NC(=O)c1cc(-c2ccc(C)o2)nc2ccccc12 | 0% | 0 | ? | 11% | ?
CN(Cc1ccc(Cl)cc1Cl)C(=O)Cc1ccc(S(=O)(=O)N2CCOCC2)s1 | -5% | 4 | ? | -13% | ?
Cn1c(=O)c2c(nc(SCc3nc(N)nc(N4CCCCC4)n3)n2C)n(C)c1=O | 8% | 0 | 21µM* | 2% | 23µM*
COc1ccc(CNC(=S)Nc2cc(C)ccc2C)cc1 | 5% | 8 | ? | 3% | 18µM*
CCN(CC)S(=O)(=O)c1ccc2c(c1)N(CC(=O)NCCc1ccc(OC)c(OC)c1)C(=O)CO2 | nt | nt | -27% | nt | -27%
CCN1/C(=C\C=C(C(C)=O)C(C)=O)Sc2ccccc21 | 2% | -7 | ? | -11% | ?
CNC(=S)Nc1ccc(Cc2ccncc2)cc1 | -5% | 14 | -3% | -8% | 0%
COc1ccc(CNC(=O)CCCc2nnc3n(CCC(C)C)c(=O)c4sccc4n23)cc1 | nt | nt | 18µM* | nt | 18µM*
Cc1cc(NC(=O)NC(=O)c2ccccc2NC(=O)CN(C)C)ccc1Oc1ncc(Br)cn1 | ? | 60 | 3.7µM* | ? | 4.1µM*
CC(C)(C)c1ccc(OCc2ccc(C(=O)N/N=C3\CC4CC=CC34)cc2)cc1 (stereo unspecified) | ? | 49 | 13µM* | ? | 15µM*
Cc1cccc(NC(=O)CSCC(=O)N2CCN(C(=O)c3ccco3)CC2)c1 | 10% | 5 | 9% | 5% | 7%
O=C(Nc1nc2ccc(S(=O)(=O)N3CCCCC3)cc2s1)C1CCCO1 (stereo unspecified) | -1% | -20 | ? | -21% | ?
CC(=O)Nc1cc(-c2ccc(C(=O)NC3CC3)cc2)cn2c(-c3cccc(C(C)=O)c3)cnc12 | 15µM* | -19 | ? | ? | 23µM*
COc1cc2c(cc1OC)C1=NC(=O)CN1C(SCc1ccc(C)cc1)=N2 | -3% | 10 | 6.5µM* | 0% | 2.6µM*
SMILES | HT1080-NT tox | IL1B secr inh | TDP1 cell CPT | HT1080 IDH1KD tx | TDP1 cell noCPT
Cn1cc(CN2CCN(CC(C)(C)C)C(CCO)C2)c2ccccc21 (stereo unspecified) | 1% | ? | -3% | -14% | ?
Cc1nnc(-c2ccc(Oc3ccc(Br)cc3)c([N+](=O)[O-])c2)o1 | -8% | 13 | ? | 0% | 13µM*
COc1cccc(-c2cc(C(=O)Nn3cnnc3)c3ccccc3n2)c1 | ? | 18 | -14% | 1%[9.24 µM] | -19%
Cc1cc(N2CCN(c3cccc(C(F)(F)F)c3)CC2)n2ncnc2n1 | 3% | -12 | ? | 8% | 23µM*
CC(C)NC(=O)C1(C)CCN1Cc1ccc(C(F)(F)F)cc1 (stereo unspecified) | 19% | 2 | ? | 1% | ?
CC(=O)c1ccc(NC(=S)Nc2ccc(Br)c(Cl)c2)cc1 | -18% | ? | ? | -28% | ?
